From PubChem BioAssay

system: XIP peptide (Xip251-270); assay: small-molecule binders of XIP peptide, primary screen, biochemical, small-molecule microarray, fluorescence 635/667 nm, 0.5 µg/mL protein (AID 1183); conditions: small-molecule microarray binding, fluorescence 635 nm; higher = more signal

In order of falling composite z-score:
1. CC(C)OC(=O)C=C1C[C@@H](c2ccc(C#N)cc2)O[C@@H](c2ccc(C#N)cc2)O1  0.865
2. CC(C)(C)N1CC=CC23O[C@@H]4C=CCCOC(=O)C4[C@H]2C(=O)N(CCCCCO)[C@@H]3C1=O (stereo partly specified)  0.12
3. COCC(=C=CC[C@@H](O)c1ccccc1OCCO)CCO  0.0706

system: not listed separately; assay: Plasmodium falciparum growth inhibition, primary screen, strain 3D7, DAPI fluorescence, 100 nL (AID 1184);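 also: parasites grown inside human red blood cells in medium with human serum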; conditions: P. falciparum 3D7 growth, 3 d, higher = more signal

In order of rising z-score:
1. O=C1O[C@@H](c2ccccc2)[C@@H](c2ccccc2)N2[C@@H](c3ccc(OCCO)cc3)[C@]3(C(=O)Nc4ccccc43)[C@@H](C(=O)N3CCN(c4ncccn4)CC3)[C@H]12  -2.11
2. C=CC[C@]1(C(=O)NCc2ccccc2)N=C(c2ccc(OCCCO)cc2)O[C@H]1c1ccccc1  -2.05
3. COc1ccc([Si](C)(C)[C@H]2[C@H](CC(=O)N3CCC[C@H]3CO)O[C@@]3(C(=O)N(Cc4cccc(N5C(=O)COc6ccccc65)c4)c4ccccc43)[C@@H]2C)cc1  -1.56
4. COC(=O)c1c(CC[C@@H](CO)NC(=O)N[C@H](Cc2ccccc2)Cn2cc(-c3ccccc3N)nn2)oc(C(C)=O)c1C(=O)OC  -1.29
5. COC(=O)[C@@]1(Cc2ccc(F)cc2)[C@H]2c3cc(C(=O)N(C)C)n(Cc4ccc(OC)c(OC)c4)c3C[C@H]2CN1C(=O)c1ccccc1  -1.03
6. O=C(CS)NCCCCCNC(=O)[C@H]1C[C@H]2C(=O)N3CCC[C@H]3C(=O)N2[C@H]1c1cccc(OCCO)c1  -0.718
7. Cn1cccc1C(O)C1C=CC2C(=O)NC(=O)C2N1Nc1ccccn1 (stereo unspecified)  -0.119
8. CN(C)CCCNC(=O)[C@@H]1c2ccccc2C(=O)N(Cc2ccccc2)[C@H]1c1ccc(CO)cc1  0.0535
